Test results from the antibiotic and cytotoxicity screens of Wong et al. (2023).
Screen size: about 39,000 compounds; about 500 (1.3%) were called active. The sample holds actives, similar compounds and a random draw of the others, so the mix is not that of the screen.

Tested on: S. aureus RN4220
Assay: growth inhibition call (relative growth <= 0.2)
Settings: 50 µM

Structure (SMILES) | growth inhibition call
CN(C)CCOc1ccc(C(=C(CCCl)c2ccccc2)c2ccccc2)cc1.O=C(O)CC(O)(CC(=O)O)C(=O)O | active
Cc1cc(C(=O)c2cc3cc(Cl)ccc3o2)ccc1Cl | inactive
C[N+](C)(CCOc1ccccc1)Cc1ccccc1.O=C(O)c1cc2ccccc2c(Br)c1O | inactive
N=C(N)c1ccc(C(N)=O)cc1 | inactive
C[C@H]1O[C@@H](OC[C@H]2O[C@@H](OC[C@]3(C)[C@H]4CC[C@@]5(C)[C@H](CC[C@H]6C7=CC(C)(C)CC[C@]7(C(=O)O)CC[C@@]65C)[C@@]4(C)CC[C@@H]3O)[C@@H](O)[C@@H](O)[C@@H]2O)[C@@H](O)[C@@H](O)[C@@H]1O | inactive
COc1ccc(NC(=O)N(C)C[C@H]2Oc3ccc(NS(=O)(=O)c4c(C)noc4C)cc3CC(=O)N([C@@H](C)CO)C[C@@H]2C)cc1 | inactive
Cc1ccc(S(=O)(=O)N(C)C[C@H]2Oc3c(NC(=O)Nc4ccc(C(F)(F)F)cc4)cccc3C(=O)N([C@H](C)CO)C[C@H]2C)cc1 | inactive
O=C(N[C@@H](c1ccccc1)c1ccc2ccccc2n1)C1CCN(Cc2ccc(Oc3ccccc3)cc2)CC1 | inactive
CO[C@@H]1CN(C)C(=O)c2ccc(NC(=O)Nc3cccc(Cl)c3)cc2OC[C@@H](C)N(C(=O)Nc2c(C)noc2C)C[C@H]1C | inactive
CO[C@@H]1CN(C)C(=O)c2ccc(NC(=O)C3CCCC3)cc2OC[C@@H](C)N(C(=O)Nc2ccc(C(F)(F)F)cc2)C[C@H]1C | inactive
COc1cc([C@@H]2c3cc4c(cc3[C@@H](O[C@@H]3O[C@@H]5CO[C@@H](C)O[C@H]5[C@H](O)[C@H]3O)[C@H]3COC(=O)[C@H]23)OCO4)cc(OC)c1O | active
CC(C)c1onc(-c2c(Cl)cccc2Cl)c1COc1ccc(/C=C/c2cccc(C(=O)O)c2)c(Cl)c1 | active
CCC1OC(=O)C(C)C(OC2CC(C)(OC)C(O)C(C)O2)C(C)C(OC2OC(C)CC(N(C)C)C2O)C(C)(OC)CC(C)C(=O)C(C)C(O)C1(C)O (stereo not given) | active
CO[C@@H](CN(C)C(=O)Nc1ccc(C(F)(F)F)cc1)[C@H](C)CN(Cc1ccccc1Cl)[C@@H](C)CO | inactive
C[C@@H]1CN([C@H](C)CO)C(=O)Cc2cc(NC(=O)Nc3ccc(C(F)(F)F)cc3)ccc2O[C@@H]1CN(C)Cc1ccc(-c2ccccc2)cc1 | inactive
CCCCCCCCCCCCCCCC(=O)OC[C@H](NC(=O)C(Cl)Cl)[C@H](O)c1ccc([N+](=O)[O-])cc1 | inactive
CN[C@H]1[C@@H](O[C@H]2[C@@H](O[C@H]3[C@@H](O)[C@@H](O)[C@@H](NC(=N)N)[C@@H](O)[C@@H]3NC(=N)N)O[C@@H](C)[C@@]2(O)C=O)O[C@@H](CO)[C@@H](O)[C@@H]1O.CN[C@H]1[C@@H](O[C@H]2[C@@H](O[C@H]3[C@@H](O)[C@@H](O)[C@@H](NC(=N)N)[C@@H](O)[C@@H]3NC(=N)N)O[C@@H](C)[C@@]2(O)C=O)O[C@@H](CO)[C@@H](O)[C@@H]1O.O=S(=O)(O)O.O=S(=O)(O)O.O=S(=O)(O)O | inactive
NCC1OC(OC2C(N)CC(N)C(OC3OC(CO)C(O)C(N)C3O)C2O)C(N)CC1O (stereo not given) | active
O=C(O)CN(CCN(CC(=O)O)CC(=O)O)CC(=O)O | inactive
C[n+]1ccn(C[C@@]2(C)[C@H](C(=O)O)N3C(=O)C[C@H]3S2(=O)=O)n1 | active
Cc1noc(C)c1NC(=O)Nc1ccc2c(c1)C(=O)N([C@H](C)CO)C[C@H](C)[C@@H](CN(C)C(=O)C1CCCCC1)OCCCC[C@@H](C)O2 | inactive
O=C(NO)c1cn(CC(=O)N2CCC3(CC2)C(=O)NCN3c2ccccc2)nn1 | inactive
C[C@H](CO)N1C[C@H](C)[C@@H](CN(C)Cc2ccc(C(F)(F)F)cc2)Oc2ccc(NC(=O)Nc3ccc(F)cc3)cc2CC1=O | inactive

Structure (SMILES) | growth inhibition call
C[C@H](CO)N1C[C@H](C)[C@@H](CN(C)C(=O)NC2CCCCC2)Oc2ccc(NC(=O)Nc3cccc4ccccc34)cc2C1=O | inactive
C[C@@H]1CCCCO[C@H](CN(C)C(=O)CCCN(C)C)[C@@H](C)CN([C@H](C)CO)C(=O)c2cc(N(C)C)ccc2O1 | inactive
CSc1cccc2sc(Nc3ccc(Cl)cc3)nc12 | active
C[C@H]1CCCCO[C@@H](CN(C)C(=O)Nc2ccccc2)[C@@H](C)CN([C@@H](C)CO)C(=O)c2cc(NC(=O)c3ccccc3)ccc2O1 | inactive
CC(=O)O[C@H]1C[C@@]2(C)[C@@H](C[C@@H](O)[C@H]3[C@@]4(C)CC[C@@H](O)[C@@H](C)[C@H]4CC[C@@]32C)C1=C(CCC=C(C)C)C(=O)O | active
CCOc1nc2cccc(C(=O)O[C@@H](C)OC(=O)OC3CCCCC3)c2n1Cc1ccc(-c2ccccc2-c2nn[nH]n2)cc1 | active
CO[C@@H]1CN(C)C(=O)c2ccc(NC(=O)C3CC3)cc2OC[C@H](C)N(C(=O)Cc2ccccn2)C[C@H]1C | inactive
COc1ccc2c3c(n(c2c1)C)[C@@H](CO)N(C[C@]13CCN(CC1)C(=O)c1ccccc1F)C(=O)Nc1ccccc1F | inactive
OC1OC(c2ccc(Cl)c(Cc3ccc(OC4CCOC4)cc3)c2)C(O)C(O)C1O (stereo not given) | inactive
O=C(Nc1ccc(-c2nc3ccc(NC(=O)c4ccc(Cl)cc4)cc3[nH]2)cc1)c1ccc(Cl)cc1 | inactive
C[C@@H]1CN([C@H](C)CO)C(=O)c2cccc(NC(=O)c3cnccn3)c2O[C@@H]1CN(C)S(=O)(=O)c1ccc(F)cc1 | inactive
C[C@@H]1CN([C@@H](C)CO)C(=O)CCCn2nncc2CO[C@@H]1CN(C)C(=O)Nc1cccc(C(F)(F)F)c1 | inactive
Cc1ccc(S(=O)(=O)N(C)C[C@H]2OCCCC[C@@H](C)Oc3ccc(NC(=O)c4ccccc4)cc3C(=O)N([C@@H](C)CO)C[C@@H]2C)cc1 | inactive
COc1ccccc1NC(=O)N(C)C[C@H]1Oc2ncc(C#CCN(C)C)cc2C(=O)N([C@@H](C)CO)C[C@@H]1C | inactive
CCCCCCCCCCCCC[N+](C)(C)Cc1ccccc1.O.[Cl-] | inactive
CN1C(=O)c2cc(NS(C)(=O)=O)ccc2OC[C@H]2O[C@@H](CC(=O)N3CCOCC3)CC[C@H]21 | inactive
COCCn1c(=NN)[nH]c2ccsc2c1=O | inactive
C[C@H]1CN([C@@H](C)CO)C(=O)c2cc(NC(=O)C3CCCCC3)ccc2O[C@H]1CN(C)Cc1ccc(Cl)c(Cl)c1 | inactive
CO[C@@H]1CN(C)C(=O)c2cc(NC(=O)Nc3cccc(Cl)c3)ccc2OC[C@H](C)N(C(=O)Nc2c(C)noc2C)C[C@H]1C | inactive
COc1ccc(NC(=O)N(C)C[C@H]2Oc3c(NC(=O)c4cnccn4)cccc3C(=O)N([C@@H](C)CO)C[C@@H]2C)cc1 | inactive
CCCC[P+](CCCC)(CCCC)Cc1ccc(NC(=O)[C@@H](Cc2ccc3ccccc3c2)N=C(NC2CCCCC2)NC2CCCCC2)cc1 | active
CC(C)[Si](C#CCCc1ccccc1)(O[C@H](c1ccccc1)c1cn(Cc2ccccc2)nn1)C(C)C | inactive
